The text below walks through data of PubChem BioAssay AID1851 (National Center for Advancing Translational Sciences (NCATS), 2009).

Values joined by “and” are separate entries in the source; they are usually repeats but may differ in a detail not shown here. Equal values may be shown once. Hit rate of the full screen: of about 16,000 compounds, about 2,600 (16%) were called active. Not shown: some 20% with an inconclusive outcome. These entries were drawn from the full list. A number with no mark means an inactive call. Calls follow the shape of the dose curve; as a rule, active = well fitted curve in the direction sought with a large enough effect; inconclusive = small, poorly fitted or top-dose-only effect, or effect the other way; inactive = no such curve, though single readings can be large or run the other way.
% is scaled to controls: 0 for no effect and ±100 for the full control effect.

Chain of Cytochrome P450 2D6 (Homo sapiens) (P10635 whole entry, looked up): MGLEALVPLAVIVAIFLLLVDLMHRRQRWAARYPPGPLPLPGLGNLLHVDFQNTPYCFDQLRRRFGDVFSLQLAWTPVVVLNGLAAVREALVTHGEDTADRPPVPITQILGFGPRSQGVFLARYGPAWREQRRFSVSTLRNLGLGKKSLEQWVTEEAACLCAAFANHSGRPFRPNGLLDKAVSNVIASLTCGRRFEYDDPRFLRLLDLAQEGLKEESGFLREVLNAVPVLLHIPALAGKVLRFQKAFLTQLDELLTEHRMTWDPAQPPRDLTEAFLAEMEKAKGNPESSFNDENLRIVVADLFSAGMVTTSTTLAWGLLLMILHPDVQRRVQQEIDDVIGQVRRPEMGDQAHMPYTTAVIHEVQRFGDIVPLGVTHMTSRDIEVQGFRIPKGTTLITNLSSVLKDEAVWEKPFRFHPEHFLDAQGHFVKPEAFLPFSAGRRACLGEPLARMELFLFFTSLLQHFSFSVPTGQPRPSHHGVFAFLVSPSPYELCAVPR

This experiment has as its target Cytochrome P450 2D6 (Homo sapiens) (UniProt P10635). Kind of experiment: Cytochrome panel assay with activity outcomes. Particulars: recombinant CYP, pro-luciferin dealkylation, luminescence, p450-cyp2d6; series mostly up to 57.1 µM.
Consider `COC(=O)c1ccc(NC(=S)NC2CCCCC2)cc1`, for which the AC50 (usually the concentration giving half of the maximal activity seen) is 15.8 µM (active). As to `COc1ccc(NC(=O)c2ncn[nH]2)cc1`, the AC50 entry was “inactive”. Consider `Cc1cc(N2CCOCC2)nc2ccc(Cc3ccc4nc(N5CCOCC5)cc(C)c4c3)cc12`, for which the activity, negative = inhibition is -2.88% [at 11.4 µM].

Consider `COCCn1c(=O)c(-c2cccs2)nc2cnc(OC)nc21`, for which the AC50 result is “inactive”. Still for that read-out and setting: the same measure for `CNC(=S)NNC(=O)c1sccc1OCc1ccc(C)cc1`: “inactive”. Consider `Cc1ccnc(NS(=O)(=O)c2ccc(N)cc2)n1`, for which the AC50 result is “inactive”. `COC(=O)CSc1ccc2nnc(-c3ccc(F)cc3)n2n1`: the AC50 result was “inactive”. On the same count and under the same terms, the same measure for `CCOC(=O)/C(=C/Nc1ccccc1)[N+](=O)[O-]`: “inactive”. Take `Cc1ccc(-c2ccc(=O)n(CC(=O)NCCN3CCCCC3C)n2)cc1` (configuration not stated): the AC50 was 2 µM (active). In the case of `O=C(Nc1cccc2nsnc12)c1ccc(-c2cccc(Cl)c2)o1`, the AC50 entry is “inactive”. The same measure, in the same setting: as for `Cc1ccc(SC(C)C(=O)NCc2cccnc2)cc1` (configuration not stated), the entry is “inactive”; as for `C[C@@H](C(=O)Nc1ccc2ccccc2c1)[C@@H]1C[C@@]1(C)[C@@H](NC(=O)c1cnccn1)c1ccccc1`, “inactive”.

Take `CC1(C)O[C@H]2[C@@H](O1)[C@@H](On1nnc3ccc(Cl)cc31)O[C@@H]2[C@@H]1COC(C)(C)O1`: the activity, negative = inhibition was -7.25% [at 11.4 µM]. For the compound `C=CC[n+]1c(-c2ccc(C)cc2)csc1NNC(=O)Nc1ccccc1`, the AC50 was 3.16 µM (active). The same measure, in the same setting: the same measure for `C[C@@]1(C(NC(=O)c2ccc(-c3ccccc3)cc2)c2ccc(Cl)cc2)C[C@H]1C1CCCCC1` (some centres not stated): “inactive”; for `O=C(NC12CC3CC(CC(C3)C1)C2)N1CCN(c2nc(-c3ccccc3)cs2)CC1`: “inactive”. On the same count and under the same terms, as for `Cc1cccc(C)c1NC(=O)C[N+](C)(C)C`, the entry is “inactive”; as for `Cc1ccc(Nc2ccc(-n3ccnc3)nn2)cc1C`, 2.51 µM (active); as for `CC1CC(OCC(O)CN2CCN(Cc3ccccc3)CC2)CC(C)(C)C1` (configuration not stated), “inactive”.

As to `COC(=O)[C@@H](NC(=O)Nc1ccc(C(C)=O)cc1)C(C)C`, the AC50 result is “inactive”. Still for that read-out and setting: the same measure for `CCOC(=O)C(C)CC(C)C(=O)N1CCOCCN(C(=O)C(C)CC(C)C(=O)OCC)CCOCC1` (configuration not stated): “inactive”. The same measure, in the same setting: as for `COc1ccc(OC)c2[nH]c(=O)c(CCNC(=O)C3CCCCC3)cc12`, the entry is “inactive”; as for `CCOc1ccc(N(C(=O)/C=C/C(=O)Nc2cc(C)on2)C(C(=O)NC2CCCC2)c2ccccc2C)cc1` (configuration not stated), 14.1 µM (active). The same measure, in the same setting: the same measure for `COc1cc(=O)n(C)c2c(OC[C@@H](O)C(C)(C)O)cccc12`: “inactive”; for `C[C@@](N)(C(=O)O)c1ccc(P(=O)(O)O)cc1`: “inactive”.

On to `CCCC1(C(=O)OC)C=C2C(=C(C(C)C)C(=O)C2C)CN1` (configuration not stated), for which the AC50 result was “inactive”. On to `C/C(CC(=O)Nc1ccccn1)=N\NC(=O)C(=O)Nc1cccc(Cl)c1C`, for which the AC50 result is “inactive”. Take `CCOC(=O)/C(C#N)=C1/C=CN(C)C=N1`: the AC50 result was “inactive”. As to `O=C(Nc1cccc(Cl)c1)N1CCN2C(=O)c3ccccc3C12c1ccccc1` (configuration not stated), the half-maximal activity concentration (AC50) was 10 µM (active). Turning to `CCCC(=O)NNC(=O)CCC(=O)NCc1ccccc1`, the AC50 entry was “inactive”. Still for that read-out and setting: the same measure for `COc1ccc(-c2nnc(-c3cccnc3)o2)cc1`: “inactive”. The same measure, in the same setting: the same measure for `CCOC(=O)c1ccc(Nc2nc(=O)c3cccnc3s2)cc1`: “inactive”. Take `CCOc1ccc(N(CCC#N)S(=O)(=O)c2ccc(OC)cc2)cc1`: the AC50 entry is “inactive”. In the case of `CC1(C)OC(=O)C(=CNc2cccc(O)c2)C(=O)O1`, the AC50 result was “inactive”.

In the case of `CN1CCN(c2nc3cc(C(F)(F)F)ccc3n3cccc23)CC1`, the AC50 result was “inactive”. Turning to `Cc1cc2nc(-c3ccc(SCC(=O)N4CCc5ccccc54)nc3)[nH]c2cc1C`, the AC50 result is “inactive”. The same measure, in the same setting: the same measure for `Cc1noc(C)c1-c1cc(NCc2ccccc2)ncn1`: “inactive”. On the same count and under the same terms, the same measure for `COc1ccc(OC)c(C(=O)CN2C(=O)NC(C)(c3ccccc3)C2=O)c1` (configuration not stated): “inactive”; for `Cc1nc2c(c(-c3ccccc3)c1C#N)C(=O)c1ccccc1-2`: “inactive”; for `N=C(N)N1CCc2ccccc2C1`: “inactive”.

For `COc1c2ccoc2nc2c(OC)c(OC[C@H](O)C(C)(C)O)ccc12`, the AC50 entry is “inactive”. On the same count and under the same terms, as for `CC(NC(=O)Cn1cnc([N+](=O)[O-])n1)c1ccccc1` (configuration not stated), the entry is “inactive”. For the compound `N#CCCn1c(=O)c(CCc2ccccc2)nc2cnc(Oc3ccccc3)nc21`, the AC50 entry was “inactive”. Take `C=CCOc1ccc(CNC(C)(C)CO)cc1OC`: the AC50 is 1.41 µM (active). Take `CC(C)=NO[C@@H](C)c1cn([C@H](CO)Cc2ccccc2)nn1`: the activity, negative = inhibition was 6.42% [at 11.4 µM] and -9.14% [at 11.4 µM]. With `CN1CCC(N(C)C(=O)CCc2nc3ccccc3c(=O)[nH]2)CC1`, the AC50 entry is “inactive”. The same measure, in the same setting: the same measure for `CC(=O)NCCNc1ncnc2ccc(-c3ccccc3C)cc12`: 20 µM (active); for `C[C@@H](C(=O)Nc1ccc2ccccc2c1)[C@H]1C[C@]1(C)[C@H](NS(=O)(=O)c1ccc2ccccc2c1)c1ccccc1`: 3.16 µM (active); for `N=C(N)SCCc1ccc(OCc2ccc([N+](=O)[O-])cc2)cc1`: “inactive”. Turning to `COc1cccc(Cn2c(=O)c(-c3ccccc3)nc3cnc(N4CCN(C)CC4)nc32)c1`, the AC50 result is “inactive”.

`O=C1NC(=O)C(c2ccccc2[N+](=O)[O-])=C1Nc1ccc(O)c(Cl)c1`: the AC50 result was “inactive”. On the same count and under the same terms, as for `CCC[C@@H]1C[C@@]1(CCC)C(NC(=O)c1ccccc1)c1cccc(Cl)c1` (some centres not stated), the figure is 3.16 µM (active); as for `COCCn1c(=O)c(-c2ccccc2)nc2cnc(Oc3cccc(Cl)c3)nc21`, “inactive”. As to `FC(F)(F)c1ccccc1-c1ccc2ncnc(NC3CC3)c2c1`, the AC50 is 20 µM (active). On the same count and under the same terms, as for `COc1cc(OC)c(C2N(c3cc(C)on3)C(=O)C3CCCN32)cc1OC` (configuration not stated), the entry is “inactive”; as for `CCN(CC)CCC[C@H](C)Nc1c2ccc(Cl)cc2nc2ccc(OC)cc12`, 200 nM (active) and 126 nM (active). On to `O=C(O)c1cc(-c2ccc3cc4c(cc3c2)OCO4)nc2ccccc12`, for which the activity, negative = inhibition was -6.77% [at 11.4 µM]. Take `CCOC(=O)Cc1c(C)nc2c(C#N)c[nH]n2c1=O`: the AC50 result is “inactive”. On to `COc1ccc([N+](=O)[O-])cc1NC(=O)CC(C)c1ccccc1` (configuration not stated), for which the AC50 is 11.2 µM (active).

For the compound `CC(=O)N(CC(O)CN(C(C)=O)c1c(I)c(C(=O)NC[C@@H](O)CO)c(I)c(C(=O)NC[C@@H](O)CO)c1I)c1c(I)c(C(=O)NC[C@@H](O)CO)c(I)c(C(=O)NC[C@@H](O)CO)c1I`, the activity, negative = inhibition is 3.76% [at 25.6 µM].

Consider `COc1ccc(-c2cnnc(CCCn3ccnc3-c3ccccc3)n2)cc1`, for which the activity, negative = inhibition is -4.95% [at 11.4 µM].

Turning to `CC(C)CN1CCC2(CC1)CCN(C(=O)c1cc(C(F)(F)F)cc(C(F)(F)F)c1)CC2`, the AC50 result was “inactive”.

With `CNc1cc(-c2ccccc2CN(C)C)ncn1`, the AC50 is 0.631 µM (active). The same measure, in the same setting: the same measure for `CCOc1ccc(C(=O)O)cc1OC`: “inactive”; for `COc1ccc(-c2nc3cnc(Nc4ccccc4)nc3n(CCC#N)c2=O)cc1`: “inactive”; for `CCCS(=O)(=O)N1CCCC(C(=O)NCCCN2CCN(c3ccccc3F)CC2)C1` (configuration not stated): 10 µM (active). Turning to `O=C(NCc1ccco1)c1cc(C(=O)C2CC2)c[nH]1`, the AC50 result was “inactive”. On the same count and under the same terms, as for `Cc1cc(C)n(-c2ccc(F)cc2)c(=O)c1C(=O)O`, the entry is “inactive”. On the same count and under the same terms, the same measure for `C=C1c2cccc(O)c2C(O)=C2C(=O)[C@@]3(O)C(O)=C(C(N)=O)C(=O)[C@@H](N(C)C)[C@@H]3[C@@H](O)[C@H]12`: “inactive”. With `CC(=O)[C@@]1(O)CC[C@H]2[C@H]3C[C@@H](C)C4=CC(=O)C=C[C@]4(C)[C@@]3(F)[C@@H](O)C[C@]21C`, the AC50 entry was “inactive”. As for `N#CCCn1cc(/C=N/O)c(-c2ccc(Cl)cc2)n1`, the AC50 entry was “inactive”. Take `CCn1c(C)cc(/C=C2\NC(=O)N(Cc3ccc(Cl)cc3)C2=O)c1C`: the AC50 result is “inactive”. As for `O=C(O)[C@H](/C=C\c1ccccc1)c1ccccc1`, the activity, negative = inhibition is -18.1% [at 11.4 µM]. `O=C(CSc1nc2ccccc2s1)N1c2ccccc2Sc2ccc(C(F)(F)F)cc21`: the AC50 entry is “inactive”. In the case of `CC[C@H](NC(=O)c1c(C)c(-c2ccccc2)nc2ccccc12)c1ccccc1`, the AC50 entry was “inactive”.

For `CCS(=O)(=O)c1ccc(O)c(NC(=O)Nc2ccccc2)c1`, the AC50 was 4.47 µM (active).

`CC(C)CO/N=C1/[C@H]2O[C@@H]2[C@@H](O)[C@H]2[C@H]1CCn1c(=O)n(C)c(=O)n12`: the activity, negative = inhibition was 1.5% [at 11.4 µM].

For `CC(=O)OC[C@@H]1O[C@H](C/C=N\O[C@@H](C)c2cc(-c3c(C)cc(C)cc3C)no2)C=C[C@@H]1OC(C)=O`, the activity, negative = inhibition is -0.786% [at 11.4 µM]. `COC(=O)N1CCC2(CC1)CN(c1ccccc1)C2`: the AC50 result is “inactive”. In the case of `O=C(O)c1c2ccccc2cc2ccccc12`, the AC50 result was “inactive”. Take `O=C(Nc1ccccn1)c1ccco1`: the AC50 entry was “inactive”. Same read-out and setting: as for `CCCCNC(=O)NS(=O)(=O)c1ccc(C)cc1`, the entry is “inactive”. Same read-out and setting: as for `CCCC(=O)Nc1cc(-c2cn3cccnc3n2)ccc1OC`, the entry is “inactive”; as for `N#Cc1ccc(CN2CCC3(CC2)CCN(C(=O)c2ccncc2)CC3)cc1`, 6.31 µM (active); as for `Fc1ccc(CN(C2=NCCN2)c2c(Cl)cccc2Cl)cc1`, 1.26 µM (active).

As to `Cc1cc(NC(=O)CCC(=O)N(CC2CCCO2)C(C(=O)NC2CCCC2)c2cccnc2)no1` (configuration not stated), the AC50 result is “inactive”. For the compound `CCCc1cc(=O)[nH]c(=S)[nH]1`, the AC50 entry was “inactive”. As for `O=C1Nc2ccccc2C1=Nc1ccc(S(=O)(=O)Nc2nccs2)cc1`, the activity, negative = inhibition was 16.3% [at 11.4 µM]. For the compound `CCOc1ccc2ccccc2c1C(=O)N[C@@H]1C(=O)N2[C@@H]1SC(C)(C)[C@@H]2C(=O)O`, the AC50 entry is “inactive”. On the same count and under the same terms, the same measure for `CCNc1ncc2nc(-c3ccc(OC)cc3)c(=O)n(CCOC)c2n1`: “inactive”; for `O=C(O)CCC(=O)N1CCN(c2ccccn2)CC1`: “inactive”. Same read-out and setting: the same measure for `O=C(CN1CCCCC1)Nc1nnc(-c2ccc([N+](=O)[O-])cc2)s1`: “inactive”. Still for that read-out and setting: as for `CC(C)C[C@H](NC(=O)[C@@H]1O[C@H]1C(=O)O)C(=O)NCCCCN=C(N)N`, the entry is “inactive”.

As for `CC(C)NC[C@@H](O)COc1ccc(CCOCC2CC2)cc1`, the AC50 entry was “inactive”. Still for that read-out and setting: the same measure for `Clc1ccc([C@H](Cn2ccnc2)OCc2csc3c(Cl)cccc23)c(Cl)c1`: 5.01 µM (active); for `C[C@@H]1CCN=C(N)S1`: “inactive”; for `CCOC(=O)CC(=O)CSc1nc(-c2cccnc2)cc(C)c1C#N`: “inactive”. Turning to `CCn1c(SCC(=O)OC)nc2sc3c(c2c1=O)CCC3`, the AC50 result was “inactive”. Turning to `O=C(NNC(=S)Nc1ccccc1)c1ccco1`, the AC50 result was “inactive”. Still for that read-out and setting: the same measure for `Cc1nn(C(=O)c2ccco2)c(C)c1Sc1ccccc1`: “inactive”; for `COc1ccc(NC(=O)CSc2ccc3c4c(cccc24)C(=O)c2ccccc2-3)cc1`: “inactive”; for `COc1cccc(C2=NOC(C(=O)NCc3ccccc3)C2)c1` (configuration not stated): 12.6 µM (active).
